Compound activity: PubChem, National Center for Advancing Translational Sciences (NCATS)
Hits are enriched below; roughly 11% of the tested compounds scored in any of these assays.
AMA1-RON2 inh: inhibitors of Plasmodium falciparum AMA1-RON2 interaction. AlphaScreen AMA1-biotinylated RON2 peptide binding. Potency, µM (top dose mostly 58.2 µM), for inactives: top-dose activity change, negative = inhibition, hits mostly inhibitors. 360,000 tested, 0.2% active;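 note: 0% = vehicle wells and -100% = peptide control; nearly all actives have a fitted effect of over 45% in size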
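AMA1 (3D7) with his tag at 25 nM final met compounds first, then biotinylated RON2 peptide at 25 nM; detection used donor plus acceptor beads, 10 µg/mL apiece, read by AlphaScreen after 30 min at room temperature.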
Pf growth 48h: P. falciparum growth inhibition at 48 hours (one generation). P. falciparum luciferase growth in erythrocytes, 48 h. Potency, µM (doses to about 28.7 µM), without a hit: at the highest dose activity change, negative = inhibition, most hits filed as inhibitors. 310,000 tested, 5.9% active
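Erythrocytes infected with P. falciparum carrying an integrated firefly luciferase reporter (2% hematocrit, 0.1% parasitemia final) were exposed to compounds in RPMI 1640 with 0.5% Albumax at 37 C, 5% CO2. Growth inhibition was scored as reduced luminescence.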
Pf growth 96h: P. falciparum growth inhibition at 96 hours; P. falciparum luciferase reporter growth, 96 h; Potency, µM (highest dose often 28.7 µM), for the others: top-dose activity change, negative = inhibition, hits mostly inhibitors; 320,000 tested, 6.9% active; AID 504834
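Luminescence readout: decreased luciferase signal marks inhibited growth of reporter-expressing P. falciparum in infected red cells (2% hematocrit, 0.05% parasitemia final), exposed to compound two generations (96 h, 37 C, 5% CO2).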
HCV inh: HCV inhibition. Potency, µM (titrated, usually from 41.8 µM), for the others: top-dose activity change, negative = inhibition, actives largely listed as inhibitors. Huh7.5.1 HCVcc-Cre infection, luciferase reporter, 44 h. 340,000 tested, 3.4% active
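Compounds are dispensed onto cells plated 4 h earlier at 1,000 per well, with HCVcc-Cre virus (about 0.5 moi) added next. Following 44 h of culture, luminescent signal is measured for 15 sec after 15 min with substrate at room temperature.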
Active calls of the source: *; ? = inconclusive; / = not tested or not shown; [ ] = dose if it differs, or a comment. Calls come from the whole dose curve; as a rule, active = well fitted curve in the direction sought with a large enough effect; inconclusive = small, poorly fitted or top-dose-only effect, or another doubt; inactive = no such curve, though single readings can be large; an effect the other way counts as inactive or inconclusive. Unless noted, % is set by controls: 0 for no effect and ±100 for the full control effect; potency is the fitted concentration of half-maximal effect.

SMILES | AMA1-RON2 inh | Pf growth 48h | Pf growth 96h | HCV inh
O=C(N1CCN=C1SCc1cccnc1)C12CC3CC(CC(C3)C1)C2 | 11.9% | 14.7µM* | -29.3% | -6.5%
O=C(O)C1CC=CCC1C(=O)NC1CCCCC1 (stereo unspecified) | -10.0% | -0.5% | 38.0% | 20.4%
Cc1cc(N2C(=O)C3C4C=CC(C4)C3C2=O)ccc1Br (stereo unspecified) | -22.7% | -6.6% | 11.7µM* | -6.4%
NS(=O)(=O)c1ccc(CCNC(=O)C2CC(=O)N(Cc3ccccc3Cl)C2)cc1 (stereo unspecified) | -2.5% | 7.6% | -32.2% | 12.5%
CCCCN1CC[C@@H]2C=CC[C@H](C(=O)OC)[C@@H]2C1=O | 6.2% | / | / | 24.9%
O=C(c1cccc(S(=O)(=O)N2CCCC2)c1)c1nnc(-c2ccncc2)o1 | -3.6% | -27.5% | -15.0% | 6.0%
O=C(c1cccs1)N1CCC(c2nc3c(nnn3Cc3c(Cl)cccc3Cl)c(=O)[nH]2)CC1 | 1.5% | 5.86µM* | ? | 3.2%
COC(=O)c1nc2nc(C)cc(C(F)(F)F)n2n1 | 1.0% | 0.6% | 11.7µM* | 21.9%
Cc1ccc(-c2nnn(CC(=O)N(c3ccc(F)cc3)C(C(=O)NC3CCCC3)c3ccncc3)n2)o1 (stereo unspecified) | -17.7% | 22.6% | ? | 21.6%
Cc1ccc(NC(=O)N2CCCc3ccccc32)cc1C | 3.6% | 100.0% | -38.9% | 5.0%
C#CCOCCOCCOCCNc1nc(N2CCN(C(=O)CCCCCCCCCCNC(=O)[C@H](CCCCN)n3cc(C[C@@H](C)CC)nn3)CC2)nc(N2CCN(C(=O)CCCCCCCCCCNC(=O)[C@H](CCCCN)n3cc(C[C@@H](C)CC)nn3)CC2)n1 | ? | / | / | -11.5%[8.37 µM]
COc1cc(/C=N/NC(=O)NC23CC4CC(CC(C4)C2)C3)ccc1OCC(N)=O | -1.8% | 9.28µM* | 5.86µM* | ?
Cc1cc(-c2ccccc2)nc(SCC(=O)N2CCCC2)n1 | 2.3% | 20.6% | -5.4% | 25.1µM*
COc1cc(C(=O)NCc2nnc(SCC(=O)NC3CCCC3)o2)cc(OC)c1OC | 1.8% | 17.8% | 8.28µM* | 3.9%
CCOc1nc2c(c(-c3cccs3)c1C#N)Cc1ccccc1-2 | -11.0% | 3.7% | 11.0% | -3.0%
CN(CC(=O)Nc1cccc(F)c1)CC(=O)Nc1cccc(S(=O)(=O)N2CCCCC2)c1 | 14.6% | 11.7µM* | ? | ?
CCOc1ccc(NC(=O)CN(C)C(=O)c2cc(-c3ccc(OC)cc3)nc3ccccc23)cc1OCC | -9.4% | 9.28µM* | 7.38µM* | ?
COc1ccc(NC(=O)CSC(C)c2nc3ccccc3c(=O)[nH]2)cc1 (stereo unspecified) | 5.3% | 12.3% | 8.6% | 19.0%
O=C(CC[C@H]1O[C@@H](n2cnc3c(NC(=O)c4ccccc4)ncnc32)[C@H](O)[C@@H]1O)NCc1ccc2c(c1)OCO2 | 15.2% | / | / | /
COc1cc(CN2CCN(c3ccc(C)cc3)CC2)cc([N+](=O)[O-])c1O | -11.7% | 30.3% | 34.7% | 7.9%
CN(CC(=O)Nc1cccc(S(=O)(=O)N2CCCCC2)c1)Cc1ccc(F)cc1 | -3.9% | 13.1µM* | 9.28µM* | ?
CCN=C1SC(CC(N)=O)C(=O)N1CC (stereo unspecified) | 5.0% | 20.1% | 34.2% | 11.0%
O=C(NCc1ccccc1)c1cnsn1 | 38.5% | -15.0% | 1.31µM* | 14.9%
O=C(N/N=C/c1ccc[nH]1)c1c[nH]c2ccccc12 | 66.8% | -15.3% | -27.1% | 0.891µM*
C=C1[C@@H](O)[C@@H]2O[C@]3(CC[C@H](/C=C/[C@@H](C)[C@@H]4CC(C)=CC5(O[C@H](C[C@@](C)(O)C(=O)OC)CC[C@H]5O)O4)O3)CC[C@H]2O[C@@H]1[C@@H](O)C[C@H](C)[C@H]1OC2(CCCCO2)CC[C@H]1C (stereo partly specified) | 4.2% | / | / | 0.562µM*
SMILES | AMA1-RON2 inh | Pf growth 48h | Pf growth 96h | HCV inh
CSc1nc2nc(Cl)c(Cl)nc2[nH]1 | -7.9% | / | / | /
O=C(N/N=C/c1cn[nH]c1-c1ccccc1)c1ccco1 | 3.1% | -6.8% | -12.2% | -7.8%
COc1ccc(C(=O)NNC2CC(=O)N(Cc3ccc(Cl)cc3)C2=O)cc1OC (stereo unspecified) | -14.3% | 12.8% | 17.4% | -0.6%
CCc1nc(-c2ccc(OC)c(OC)c2)cc2cc(OC)c(OC)cc12 | 2.0% | -22.3% | 9.28µM* | 3.16µM*
CCOc1cc(-c2noc(-c3cccnc3)n2)ccc1OC | -5.1% | 10.0% | / | ?
Cc1ccc(C)c(OCC(O)CN2CCCCC2C)c1 (stereo unspecified) | -3.0% | ? | 10.4µM* | ?
COc1ccc(C(C(=O)NC2CCCC2)N(Cc2ccccc2)C(=O)c2snc(C(N)=O)c2N)cc1OC (stereo unspecified) | 2.3% | 0.0% | ? | 2.1%
Cc1nc(N2CCN(c3ccccn3)CC2)c2c(C)c(C(=O)Nc3ccccc3F)sc2n1 | -12.8% | 6.57µM* | ? | ?
